# Results from PubChem BioAssay (Tox21).
# Inconclusive results are not listed. Where a call stands in place of a potency, no number is given. Unmarked numbers belong to inactive results. Activity calls are given as the source filed them. Calls follow the shape of the dose curve; as a rule, active = well fitted cell-killing curve with a large enough effect in the repeat runs; inconclusive = weak or mixed curves, or effect the other way; inactive = flat fitted curve, though single readings scatter.
# Test: qHTS RealTime-Glo MT Cell Viability Assay in HEK293 cells - 32 hour (AID 1224868); also: top concentration of the series differs between compounds; nearly all actives have a fitted effect of over 50% in size
# Details: RealTime-Glo luminescence; series mostly up to 76.8 µM
# Method in brief: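 HEK293 cells seeded with NanoLuc/prosubstrate reagent, rested 5 h at 37 C, then dosed and kept at 37 C up to 40 h. Nonlytic real-time luminescence from viable cells read at 0, 8, 16, 24, 32 and 40 h.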
SMILES,Potency,"activity change, negative = cytotoxic"
CC(=O)CCC(C)=O,inactive,–
CCc1ccc(C(=O)NN(C(=O)c2cc(C)cc(C)c2)C(C)(C)C)cc1,inactive,–
CCO[C@H]1O[C@@H]2OC3(C)CC[C@H]4[C@H](C)CC[C@@H]([C@H]1C)[C@@]24OO3,inactive,–
BrCCCCBr,inactive,–
c1cc2ccc3cccc4ccc(c1)c2c34,inactive,–
C[C@@H]1CC[C@H]2[C@@H](C)C(=O)O[C@@H]3O[C@@]4(C)CC[C@@H]1[C@]32OO4,inactive,–
CC(C)N(CCC(C(N)=O)(c1ccccc1)c1ccccn1)C(C)C (stereo not drawn),inactive,–
C#CCOC(C(=O)OCCN(C)C)(c1ccccc1)c1ccccc1,inactive,–
CCCCCCCCCCOC(=O)c1ccccc1C(=O)OCCCCCCCCCC,inactive,–
[O-][Cl+]O,inactive,–
O=C(CBr)Nc1ccc(Cl)cc1C(=O)c1ccccc1F,inactive,–
Brc1ccc(Oc2ccccc2)cc1,inactive,–
C=C(C#N)CCC#N,inactive,–
CO[C@@H]1[C@H](OC(=O)NC(=O)CCl)CC[C@]2(CO2)[C@H]1[C@@]1(C)O[C@@H]1CC=C(C)C,–,8.14% [at 15.8 µM]
O=C1c2ccccc2C(=O)C1C(=O)C(c1ccccc1)c1ccccc1,inactive,–
CN1C(=O)NC(=O)C(C)(C2=CCCCC2)C1=O (stereo not drawn),inactive,–
O=C(NC(=O)c1c(F)cccc1F)Nc1ccc(OC(F)(F)C(F)OC(F)(F)F)c(Cl)c1 (stereo not drawn),inactive,–
COc1c(C(C)(C)C)cc([N+](=O)[O-])c(C)c1[N+](=O)[O-],inactive,–
